Measurements as given in the antibiotic and cytotoxicity screens of Wong et al. (2023).
The campaign covered roughly 39,000 compounds. About 3,300 (8.5%) were called active. The sample as a whole holds a higher share of actives than the screen did.

What follows are molecules tested on HepG2 (assay: cytotoxicity call (relative viability < 0.9)). Settings: 10 µM.

| SMILES | cytotoxicity call |
| --- | --- |
| Cc1noc(C)c1S(=O)(=O)Nc1ccc2c(c1)C(=O)N([C@H](C)CO)C[C@H](C)[C@H](CN(C)CC1CC1)O2 | inactive |
| Cc1cc(SCc2ccc(F)cc2)c(C)cc1Cl | inactive |
| C[C@@H]1CN([C@H](C)CO)C(=O)Cc2cc(NC(=O)NC3CCCCC3)ccc2O[C@H]1CN(C)Cc1ccc(Cl)c(Cl)c1 | inactive |
| O=c1c(O)c(-c2ccc(O)c(O)c2)oc2c(O[C@@H]3O[C@H](CO)[C@H](O)[C@@H](O)[C@H]3O)c(O)cc(O)c12 | active |
| C[C@@H]1CCCCO[C@H](CN(C)S(=O)(=O)c2cccs2)[C@H](C)CN([C@@H](C)CO)C(=O)c2cc(NC(=O)Nc3ccc(C(F)(F)F)cc3)ccc2O1 | active |
| C[C@@H]1CN([C@@H](C)CO)C(=O)Cc2cc(NC(=O)C3CC3)ccc2O[C@H]1CN(C)Cc1ccc(Oc2ccccc2)cc1 | inactive |
| C[C@@H]1CN([C@@H](C)CO)C(=O)c2cc(NC(=O)NC3CCCCC3)ccc2O[C@@H](C)CCCCO[C@@H]1CN(C)S(=O)(=O)c1ccc(F)cc1 | inactive |
| COc1ccc(NC(=O)Nc2ccc3c(c2)C(=O)N([C@H](C)CO)C[C@H](C)[C@@H](CN(C)Cc2ccccc2)OCCCC[C@H](C)O3)cc1 | inactive |
| CC(C)C(N)C(=O)OCCOCn1cnc2c(=O)[nH]c(N)nc21.Cl (configuration not stated) | inactive |
| C[C@H]1CN([C@@H](C)CO)C(=O)Cc2cc(NC(=O)C3CCCCC3)ccc2O[C@H]1CN(C)Cc1ccc(Oc2ccccc2)cc1 | active |
| Cc1ccc(S(=O)(=O)N(C)C[C@@H]2Oc3ncc(C#Cc4cccc(F)c4)cc3C(=O)N([C@H](C)CO)C[C@@H]2C)cc1 | active |
| C[C@@H]1CN([C@@H](C)CO)C(=O)Cc2cc(NC(=O)Nc3ccc(C(F)(F)F)cc3)ccc2O[C@H]1CN(C)C(=O)NC1CCCCC1 | inactive |
| CC(C)NC(=O)Nc1ccc2c(c1)C(=O)N([C@H](C)CO)C[C@@H](C)[C@@H](CN(C)CC1CCCCC1)OCCCC[C@@H](C)O2 | inactive |
| C[C@H](CO)N1C[C@H](C)[C@@H](CN(C)C(=O)Nc2ccc(C(F)(F)F)cc2)Oc2ccc(NS(=O)(=O)c3ccc(F)cc3)cc2C1=O | inactive |
| COC(=O)c1cn(-c2cccc(N)c2)nn1 | inactive |
